Molecules are shown by their SMILES. About 83,000 compounds went through this panel and 20% of them were active in at least one assay; those are over-represented in the sample as a whole.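 Cells were grown in 96-well plates and exposed to the test compound at a single concentration for 48 hours; results are reported as percent growth, with values below 10 considered active.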 A number with no mark means an inactive call. The source made the active and inactive calls.

This passage reports growth results from PubChem BioAssay (NCI).

Some test systems named below: RPMI-8226 leukemia; OVCAR-8 ovarian; OVCAR-5 ovarian; OVCAR-4 ovarian; SK-OV-3 ovarian; IGROV1 ovarian; OVCAR-3 ovarian; HS 578T breast; NCI/ADR-RES ovarian; T-47D breast; BT-549 breast; MDA-MB-435 melanoma; SW-620 colon; MCF7 breast; HCT-116 colon; HCC-2998 colon; KM12 colon.
Common to all, as to experiment: NCI-60 one-dose screen, 48 h (100 = growth as untreated, 0 = no growth, -100 = all killed)
Holding throughout (conditions): 10 µM

`COc1ccc(NC2=NC(C)(CO)CS2)cc1` (stereo not drawn): the growth in the assay on RPMI-8226 leukemia was 83.6%; in the assay with OVCAR-8 ovarian, 74.3%; with OVCAR-5 ovarian, 103%; in the assay on OVCAR-4 ovarian it was 97.7%; in the assay with SK-OV-3 ovarian it was 104%; in the assay on IGROV1 ovarian, 87.7%. Further, the growth is 112% in the assay on OVCAR-3 ovarian; 99.3% in the assay with HS 578T breast; 106% in the assay on NCI/ADR-RES ovarian; 101% in the assay with T-47D breast; 98.4% with BT-549 breast; 101% with MDA-MB-435 melanoma. The growth with SW-620 colon is 104%; in the assay with MCF7 breast, 88.6%; in the assay with HCT-116 colon, 102%; in the assay on HCC-2998 colon it was 104%; in the assay with KM12 colon it was 104%.
Turning to `Cc1ccc(-c2n[nH]c(=O)c3noc(-c4ccc(C)cc4)c23)cc1`, the growth was 11.8% in the assay on RPMI-8226 leukemia; 43.3% with OVCAR-8 ovarian; 66.2% in the assay with OVCAR-5 ovarian; 59.4% in the assay on OVCAR-4 ovarian; 21.4% with SK-OV-3 ovarian; 53.5% with IGROV1 ovarian. In addition, the growth in the assay with OVCAR-3 ovarian was -13.3% (active); in the assay with HS 578T breast, 21.9%; in the assay with NCI/ADR-RES ovarian, 32.5%; with T-47D breast, 28.6%; with BT-549 breast it was 38.3%; with MDA-MB-435 melanoma it was -13.3% (active). The growth was 28% with SW-620 colon; 20.2% with MCF7 breast; 32.2% in the assay on HCT-116 colon; 70.3% with HCC-2998 colon; 35.9% in the assay on KM12 colon.
With `CN1c2ccccc2[C@]2(Cc3ccccc3)Cc3ccccc3N[C@H]12`, the growth in the assay with RPMI-8226 leukemia is 98.9%; in the assay with OVCAR-8 ovarian it was 106%; in the assay with OVCAR-5 ovarian, 93.8%; in the assay with OVCAR-4 ovarian, 91%; in the assay on SK-OV-3 ovarian, 122%; in the assay on IGROV1 ovarian, 88.8%. Besides, the growth was 120% in the assay on OVCAR-3 ovarian; 110% in the assay with HS 578T breast; 107% in the assay with NCI/ADR-RES ovarian; 109% in the assay with T-47D breast; 122% with BT-549 breast; 117% in the assay on MDA-MB-435 melanoma. In addition, the growth with SW-620 colon was 101%; with MCF7 breast, 94.1%; with HCT-116 colon, 91.8%; in the assay on HCC-2998 colon it was 103%; with KM12 colon it was 104%.
As for `COc1cc(Cl)cc(-c2nn(-c3cccc(NC(=O)Nc4ccc(Cl)c(C(F)(F)F)c4)c3)cc2-c2ccncc2)c1`, the growth was -29.1% (active) in the assay on RPMI-8226 leukemia; 8.71% (active) in the assay with OVCAR-8 ovarian; 19.2% with OVCAR-5 ovarian; 16.6% in the assay on OVCAR-4 ovarian; 12% in the assay with SK-OV-3 ovarian; 30.2% in the assay on IGROV1 ovarian. Besides, the growth in the assay on OVCAR-3 ovarian is -22.6% (active); in the assay with HS 578T breast, 14.6%; with NCI/ADR-RES ovarian it was 6.07% (active); with T-47D breast it was 8.1% (active); in the assay on BT-549 breast it was 9.81% (active); in the assay with MDA-MB-435 melanoma, -16.8% (active). Moreover, the growth with SW-620 colon was 12.7%; in the assay with MCF7 breast it was 2.57% (active); in the assay on HCT-116 colon, 3.39% (active); in the assay with HCC-2998 colon, 18.1%; in the assay on KM12 colon it was 9.1% (active).
With `O=C(Nc1nc2ccc(F)cc2s1)c1cc(-c2ccc(F)cc2)n2nc(-c3ccccc3)cc2n1`, the growth with RPMI-8226 leukemia was 97.7%; in the assay on OVCAR-8 ovarian it was 38.6%; in the assay with OVCAR-5 ovarian, 107%; in the assay on OVCAR-4 ovarian, 17.9%; in the assay with SK-OV-3 ovarian, 86.4%; with IGROV1 ovarian it was 122%. The growth in the assay with OVCAR-3 ovarian was 82.8%; with HS 578T breast, 73.3%; with NCI/ADR-RES ovarian, 53%; in the assay on T-47D breast, 75.2%; in the assay with BT-549 breast it was 88%; in the assay on MDA-MB-435 melanoma, 62.7%. Besides, the growth in the assay with SW-620 colon is 62.4%; in the assay on MCF7 breast, 80.6%; in the assay on HCT-116 colon, 79.1%; in the assay with HCC-2998 colon, 99.8%; with KM12 colon, 65.9%.
Consider `CN(C)CC(O)c1ccc2cc(Br)c3ccccc3c2c1` (stereo not drawn), for which the growth in the assay with RPMI-8226 leukemia is 56.1%; in the assay with OVCAR-8 ovarian it was 79.7%; in the assay on OVCAR-5 ovarian, 68.4%; in the assay with OVCAR-4 ovarian it was 84.9%; with SK-OV-3 ovarian, 95.4%; in the assay on IGROV1 ovarian it was 22.5%. The growth with OVCAR-3 ovarian is 81%; in the assay with HS 578T breast, 74.9%; in the assay on NCI/ADR-RES ovarian, 59.7%; with T-47D breast, 69.4%; with BT-549 breast, 75.8%; in the assay with MDA-MB-435 melanoma, 42.4%. The growth with SW-620 colon is 63.7%; in the assay on MCF7 breast, 35.1%; with HCT-116 colon it was 41.2%; in the assay with HCC-2998 colon it was 25.8%; in the assay with KM12 colon, 48.6%.
Turning to `COc1cc2cc3c(nc2cc1OC)CCN3Cc1ccc(NC(=O)Nc2ccc(F)cc2F)cc1`, the growth was 66% in the assay on RPMI-8226 leukemia; 79.7% with OVCAR-8 ovarian; 105% in the assay on OVCAR-5 ovarian; 61.2% in the assay on OVCAR-4 ovarian; 84% in the assay with SK-OV-3 ovarian; 89.8% in the assay with IGROV1 ovarian. For the same compound, the growth in the assay with OVCAR-3 ovarian is 84.1%; in the assay on HS 578T breast it was 99.7%; with NCI/ADR-RES ovarian it was 73%; in the assay on T-47D breast it was 52.1%; in the assay with BT-549 breast, 76.7%; in the assay with MDA-MB-435 melanoma, 89%. Further, the growth with SW-620 colon is 100%; in the assay on MCF7 breast it was 81.3%; in the assay with HCT-116 colon it was 81.3%; in the assay with HCC-2998 colon it was 85.1%; in the assay on KM12 colon it was 87.2%.
With `O=S(=O)(Nc1ccccn1)c1ccc(N=Nc2ccc(O)c3ncccc23)cc1`, the growth is -15.1% (active) in the assay on RPMI-8226 leukemia; 1.26% (active) with OVCAR-8 ovarian; 22.4% in the assay on OVCAR-5 ovarian; 8.85% (active) in the assay on OVCAR-4 ovarian; -7.21% (active) in the assay on SK-OV-3 ovarian; -1.59% (active) with IGROV1 ovarian. For the same compound, the growth in the assay with OVCAR-3 ovarian was 14.4%; in the assay on HS 578T breast it was 13.5%; in the assay on NCI/ADR-RES ovarian it was 14.1%; in the assay on T-47D breast, -6.2% (active); in the assay with BT-549 breast, 1.2% (active); in the assay with MDA-MB-435 melanoma, 10.1%. The growth with SW-620 colon was 11.7%; in the assay with MCF7 breast it was 5.03% (active); in the assay on HCT-116 colon, 10.6%; in the assay with HCC-2998 colon, 35.7%; with KM12 colon, 14.1%.
For the compound `CC(=O)c1cc(Br)ccc1O`, the growth with RPMI-8226 leukemia is 105%; in the assay on OVCAR-8 ovarian it was 112%; in the assay on OVCAR-5 ovarian, 92.3%; with OVCAR-4 ovarian, 105%; with SK-OV-3 ovarian, 126%; in the assay on IGROV1 ovarian, 136%. In addition, the growth in the assay on OVCAR-3 ovarian is 118%; in the assay on HS 578T breast, 108%; in the assay with NCI/ADR-RES ovarian, 107%; with T-47D breast, 114%; in the assay on BT-549 breast, 110%; in the assay with MDA-MB-435 melanoma, 99.1%. The growth in the assay on SW-620 colon is 102%; with MCF7 breast it was 102%; in the assay with HCT-116 colon it was 112%; in the assay with HCC-2998 colon, 101%; with KM12 colon, 102%.
